These results are taken from paper PMC9574860, “Chemical Toolkit for PARK7: Potent, Selective, and High-Throughput” (Journal of Medicinal Chemistry, 2022).

Screen size: about 7,900 compounds; about 400 (5.1%) showed an effect of 50% or more. The sample as a whole holds a higher share of strong results than the screen did.

Sequence of Parkinson's disease protein 7 (PARK7/DJ1) (Q99497 whole entry, looked up, the tested form may be a part): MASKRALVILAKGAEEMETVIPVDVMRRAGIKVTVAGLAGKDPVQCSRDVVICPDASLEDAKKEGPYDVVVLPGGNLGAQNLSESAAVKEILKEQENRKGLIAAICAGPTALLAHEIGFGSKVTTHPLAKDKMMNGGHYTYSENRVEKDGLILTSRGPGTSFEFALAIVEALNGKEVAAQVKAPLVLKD

The experiment addresses Parkinson's disease protein 7 (PARK7/DJ1) (human, UniProt Q99497). The experiment can be described thus: primary screen, percent inhibition; read as competition with a fluorescent probe by fluorescence polarization; higher = more effect of the substance. Particulars: 100 µM. How it is done:
The screen was conducted using the conditions as described above in 1536-well plates (Corning 3724) with a reaction volume of 8 μL per well. The compound library containing 7887 covalent fragments was purchased at Enamine Ltd. and received as 100 mM DMSO stocks in 384 well LDV Echo plates (Labcyte LP-0200). Stock solutions of 0.26 μM PARK7 and 80 nM JYQ-107 were prepared. Using a Labcyte Echo550 acoustic dispenser, 8 nL of the DMSO stock solution of the library compounds was transferred from the source plates into the empty 1536-well screening plates to obtain a 100 μM final compound concentration. Next, PARK7 (6 μL, final concentration 0.2 μM) was dispensed using a Biotek MultiflowFX liquid dispenser and incubated for 2 h, followed by dispensing the probe JYQ-107 (2 μL, final concentration 20 nM). After 2 h incubation, the FP signal was recorded on a BMG Labtech PHERAstar plate reader (λex/em 480/520 nm). The relative loss of FP signal compared with reference controls was used to calculate the remaining enzyme activity.
In the case of `CC1CC1C(=O)N[C@H]1CC[C@@H](CS(=O)(=O)F)C1` (stereo in doubt), the Inhibition % stood at 90.9%.
